# Source: PubChem BioAssay AID2685 (National Center for Advancing Translational Sciences (NCATS), 2010)
# The campaign covered roughly 320,000 compounds. About 2,100 (0.66%) were called active. Another 53% or so got no clear call; they are omitted. The call rests on the fitted dose curve; in most records, active means well fitted inhibition curve with a large enough effect in the signal ratio, with a control signal flat (not every such curve was filed as active); inconclusive means small, poorly fitted or top-dose-only effect, or effect the other way, or a change in a side signal; inactive means flat fitted curve, though single readings scatter; the % refers to the signal ratio. Only a selection was taken, and actives are over-represented in it overall.
# Experiment: qHTS Assay for Lipid Storage Modulators in Drosophila S3 Cells;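 on cell number change: cells counted by Cell Tracker Red CMTPX staining in the red channel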; on lipid storage change, negative = inhibition: on the % scale 0 is the no-effect control and ±100 the full control effect
# Details: BODIPY lipid droplet fluorescence, 18-24 h, cells fed with added oleic acid; cell number change: measured here: cell count max response; series mostly up to 46.1 µM; lipid storage change, negative = inhibition: at the top concentration
# From the text: NIH Molecular Libraries Probe Production Centers Network [MLPCN] NIH Chemical Genomics Center [NCGC] MLPCN Grant: 1 R03 MH085686-01 Assay Submitter (PI): Beller, Mathias; Max-Planck-Institut fur Biophysikalische Chemie NCGC Assay Overview: Storing lipids as a reservoir for energy or the anabolism of elementary metabolites is a common feature of probably all cells and is conserved from bacteria to humans. The universal cellular lipid storage organelle is the so-called lipid storage droplet (LD). Although ubiquitous, LDs share a simple structure composed of a hydrophobic core that harbors the storage lipids, which is shielded by a droplet-specific phospholipid monolayer to which proteins are attached. The current model of LD biogenesis involves an incorporation of the lipid core into the membrane leaflets of the endoplasmic reticulum (ER) followed by a subsequent budding-like maturation of a LD, which ultimately pinches off. Once released, LD volume can increase by localized lipogenesis or fusion of existing droplet. Storage lipids are re-mobilized enzymatically by lipase activity. Lipase regulation in the adipocyte is heavily studied and involves multiple components including catecholamine signaling, the LD-associated proteins Perilipin and comparative gene identification (CGI-58) and at least two lipases named hormone sensitive lipase (HSL) and adipocyte triglyceride lipase (ATGL). LD regulation outside of the adipocyte is poorly understood and only few components are known. However, there is an urgent need to learn more about ectopic fat depots as mislocalized storage of lipids, for example in the liver or muscle, is an eminent health problem associated with insulin resistance or the metabolic syndrome. We developed a laser-scanning cytometer assay to enable 1,536-well screening and combined the results of the small molecules screen with an RNAi database based on lipid storage.
# Triacsin C (Sigma-Aldrich T-4540), an inhibitor of long-chain fatty acyl CoA synthetase that blocks synthesis of triglycerides, was used as a positive control for lipid under-storage. A total of 23 nL of compound solution of different concentrations were transferred to the assay plates using a Kalypsys pin tool equipped with a 1,536-pin array containing 10-nL slotted pins (FP1S10, 0.457-mm diameter, 50.8 mm long; V&P Scientific). One microliter of oleic acid (400 uM) was added, and the plate was lidded with stainless steel rubber gasket lined lids containing pinholes. […] Fluorescence was detected by excitation of the fluorophores with a 488-nm laser on an Acumen Explorer (TTP Lab Tech). The total intensity in channel 2 (500-530 nm) reflected lipid droplet accumulation. Cells were detected using channel 3 (575-640 nm) with 5-um width and 100-um depth filters. The ratio of the number of objects in PMT channel 2 over the number of objects in PMT channel 3 was also calculated. Percent activity was computed relative to an internal control (100% inhibited lipid droplet deposition due to the presence of 20 uM Triacsin C), which was added to 32 wells/plate.
# Potency means the concentration at half of the fitted maximal effect.
SMILES,outcome,"lipid storage change, negative = inhibition",cell number change,Potency
Cc1cc(NC(=O)c2cccs2)ncc1NC(=O)c1cccc(F)c1,inactive,,0.447%,
O=C(Nc1ccc(Cl)cc1)C1CCCC1,inactive,,-15.4%,
COc1ccc(-c2cc(C(=O)c3c(N)n(C)c(=O)n(C)c3=O)c3ccccc3n2)cc1,,15.1% (inactive),0.639%,
CCCN(c1ccccc1F)S(=O)(=O)c1cc(-c2cc(C)no2)ccc1OC,,,-29.5%,4.61 µM (active)
Cc1cc(C(=O)Nc2c(C)nn(Cc3ccc(Cl)cc3)c2C)no1,inactive,,-17.6%,
c1ccc(-c2csc3ncnc(NCCN4CCOCC4)c23)cc1,,-15.7% (inactive),-69.5%,
CCCCn1nnnc1SCC(=O)NNC(=O)c1ccco1,inactive,,1.07%,
Cc1ccc(Cn2nc(C)c(NC(=O)CCCn3nc([N+](=O)[O-])c(Cl)c3C)c2C)cc1,,,-28.1%,8.2 µM (active)
CN(CCCCOc1ccc(F)cc1)Cc1ccccc1,,13.9% (inactive),9.09%,
Clc1ccc(OCc2nc(-c3ccncc3)no2)c(Cl)c1,inactive,,,
CCCN(CCC)C(=O)Cn1c(=O)n(CCCC(=O)NCc2ccco2)c(=O)c2sccc21,,-0.536% (inactive),2.76%,
COc1ccc(OC)c(NC(=O)C2CCCCC2C(=O)O)c1 (stereo not given),,4.14% (inactive),2.85%,
Cc1oc(-c2ccccc2F)nc1CN1CCC(C(=O)NCc2cccnc2)CC1,,9.91% (inactive),15.7%,
COc1cc(Cl)nn(-c2ccccc2)c1=O,,6.03% (inactive),0.264%,
COc1ccc(C(=O)OC(C(=O)c2ccccc2)c2ccccc2)cc1 (stereo not given),,-14.1% (inactive),-12.3%,
N#C/C(=C\c1ccccc1Cl)C(=O)Nc1ccccn1,,,7.44%,25.9 µM (active)
CC1CCN(CCNC(=S)Nc2ccc(Cl)cc2)CC1,,0.944% (inactive),5.06%,
Cc1ccccc1C1C(=O)c2ccccc2C1=O,,,14.4%,20.6 µM (active)
Cc1cc2c(cc1S(=O)(=O)N(C)c1ccccc1)n(C)c(=O)n2C,,-21.6% (inactive),9.55%,
COc1ccc(OCCCn2ccnc2)cc1,,9.55% (inactive),-3.82%,
COCCNCC(=O)C12CC3CC(CC(C3)C1)C2,,,-15%,16.4 µM (active)

SMILES,outcome,"lipid storage change, negative = inhibition",cell number change,Potency
O=C(CCC(=O)Nc1ccccc1Cl)NNC(=O)c1ccco1,,2.6% (inactive),11.4%,
Cc1cc(C)nc(NC(C)(C)C(=O)O)n1,,-23.2% (inactive),0.119%,
Cn1cnnc1Sc1nc2c(c(=O)n(C)c(=O)n2C)n1Cc1ccccc1Cl,inactive,,16.5%,
Cc1cc(=O)n2nc(N3CCCC3C(=O)NCCCN3CC(C)CC(C)C3)sc2n1 (stereo not given),,,-13.9%,5.17 µM (active)
CCN(CC)CCNC(=O)CCc1n[nH]c(=O)c2ccccc12,,-5.8% (inactive),-11.1%,
Cc1ccc(NS(=O)(=O)c2ccc(CCC(=O)NCc3ccccn3)cc2)cc1,,,-13.1%,2.59 µM (active)
CCOC(=O)c1sc2nc(CSc3nc4ccccc4n3CC)[nH]c(=O)c2c1C,,1% (inactive),-16.4%,
COc1ccc(CN(C)S(=O)(=O)c2nnc(NC(=O)c3ccccc3OC)s2)cc1OC,inactive,,-3.88%,
Cc1ccc(Nc2cc(C)nc3ncnn23)c(Cl)c1,,13.2% (inactive),1.99%,
C=CCn1cccc(C(=O)Nc2ccc(Cl)cc2)c1=O,,8.12% (inactive),6.52%,
Cn1nc(-c2ccccc2)cc1NC(=O)Nc1ccccc1F,,-20.6% (inactive),-4%,
O=C(CCN1C(=O)/C(=C\c2ccccc2F)SC1=S)N1CCCCC1,,0.243% (inactive),13.6%,
COc1ccc(-n2c(=O)c(CCC(=O)NCCc3ccccc3F)nc3ccccc32)cc1,,,2.07%,18.4 µM (active)
Cc1cc(C(=O)NC2CCCCC2)c(C)n1-c1ccc(F)cc1,,6.96% (inactive),2.04%,
CCN1CCCC1CNC(=O)c1cn(C)c2ccc(S(=O)(=O)N3CCCCCC3)cc2c1=O (stereo not given),,-0.86% (inactive),3.92%,
CCSc1nc2c(c(=O)[nH]c(=O)n2C)n1CC(O)COc1ccccc1 (stereo not given),inactive,,,
C=CCn1c(SCc2nc3ccccc3nc2C)nnc1-c1ccoc1C,,11.7% (inactive),-18.3%,
CCCCC[n+]1ccn(C2=C([O-])c3ccccc3C(=O)/C2=N\S(=O)(=O)c2ccc(Br)cc2)c1,,-3.49% (inactive),,
COc1ccc(C(c2c(NC(=O)c3ccco3)sc(C)c2C)N2CCOCC2)cc1OC (stereo not given),,8.2% (inactive),-1.23%,
O=C(CCN1C(=O)C2C3C=CC(C3)C2C1=O)NC1CCCCC1 (stereo not given),inactive,,,
C[C@@H]1CC[C@H](O)/C=C/C(=O)O[C@H](C)CC[C@H](O)/C=C/C(=O)O1,,,-1.52%,5.8 µM (active)

SMILES,outcome,"lipid storage change, negative = inhibition",cell number change,Potency
COCCN1CN=C(Nc2nc(C)c3ccc(C)cc3n2)NC1,,7.94% (inactive),3.94%,
Cc1cccc(NC(=O)C2C(c3ccccc3)C2(Cl)Cl)c1C (stereo not given),,-1.24% (inactive),10.7%,
O=C(c1ccccc1Cl)N1CCC(c2nc3c(nnn3Cc3ccco3)c(=O)[nH]2)CC1,,-9.79% (inactive),-9.84%,
Cc1cc(C)c2nc(NC3=NCN(CCN4CCOCC4)CN3)nc(C)c2c1,,,3.72%,25.9 µM (active)
CCOC(=O)c1c(-c2ccccc2)csc1NC(=O)CSc1nc(N)cc(N)n1,,13.1% (inactive),11.6%,
Cc1ccc(-c2c(C(=O)N/N=C/c3cccs3)nnn2-c2nonc2N)cc1,inactive,,-27.4%,
COc1cc2c(cc1OC)CN(C(=O)Nc1ccccc1)CC2,,-18.6% (inactive),6.01%,
COc1ccc(C2CC(c3cccs3)=NN2C(=O)c2ccccc2)cc1OC (stereo not given),,-4.84% (inactive),0.175%,
COc1ccc(NC(=O)C2CCCN2S(=O)(=O)c2ccc(F)cc2)cc1 (stereo not given),,-17.7% [at 9.22 µM] (inactive),-1.12%,
COc1ccc2oc(C(=O)OC(C)C(=O)Nc3ccc(N4CCOCC4)cc3)c(C)c2c1 (stereo not given),,,-30.5%,7.31 µM (active)
CCN=C1S/C(=C/c2ccc(-c3ccc(Cl)cc3C(=O)O)o2)C(=O)N1CC,,-0.481% (inactive),,
CC(C)N(C(=O)c1ccc2nc(-c3ccccc3)c(-c3ccccc3)nc2c1)C(C)C,,,-9.21%,1.64 µM (active)
COC(=O)CCC(=O)NN1C(=O)c2ccccc2C1=O,,-14.5% (inactive),9.79%,
CC1(C)CC(=O)C=C(Nc2ccc(F)cc2)C1,inactive,,,
Cc1ccc(NC(=S)N2CCC(N(C)CC3CCCO3)CC2)cc1 (stereo not given),,1.85% (inactive),14.9%,
Cn1c(-c2ccccn2)[n+](C)c2ccccc21,,-16.5% (inactive),8.68%,
CCCn1c(=N)n(CC(=O)OCC)c2ccccc21,,10.3% (inactive),13.2%,
COc1ccc(NC2=NC3(CCCCC3)N=C(N)N2)cc1,,-9.8% (inactive),-9.76%,
N#CC(C(=O)Nc1ccccc1)=C1CCCCC1,inactive,,,
